Results published in PubChem BioAssay AID686940 (The Scripps Research Institute Molecular Screening Center, 2013).
About 2,600 (0.7%) of roughly 370,000 compounds were called active.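 Rule for the calls: active = inhibition above a per-plate cutoff, mean inhibition of test wells between control levels plus 3 SD (cut at about 38% in these data); inactive = the rest.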 Only a selection was taken, and actives are over-represented in it overall.

The molecules below were run against COUP transcription factor 2 (Homo sapiens) (UniProt P24468) (assay: NR2F2 transcriptional activity inhibitors, primary screen, cell-based, luciferase reporter, HEK293T, luminescence (AID 686940;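 note: cells cotransfected with COUP-TFII expression vector driving the NGFI-A reporter; 0% = median of COUP-TF2 test wells and 100% = reporter-only cells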)). Conditions: HEK293T NGFI-A luciferase reporter, at 8.6 µM, stronger effect = higher value.
Sequence of COUP transcription factor 2 (Homo sapiens) (P24468 whole entry, looked up): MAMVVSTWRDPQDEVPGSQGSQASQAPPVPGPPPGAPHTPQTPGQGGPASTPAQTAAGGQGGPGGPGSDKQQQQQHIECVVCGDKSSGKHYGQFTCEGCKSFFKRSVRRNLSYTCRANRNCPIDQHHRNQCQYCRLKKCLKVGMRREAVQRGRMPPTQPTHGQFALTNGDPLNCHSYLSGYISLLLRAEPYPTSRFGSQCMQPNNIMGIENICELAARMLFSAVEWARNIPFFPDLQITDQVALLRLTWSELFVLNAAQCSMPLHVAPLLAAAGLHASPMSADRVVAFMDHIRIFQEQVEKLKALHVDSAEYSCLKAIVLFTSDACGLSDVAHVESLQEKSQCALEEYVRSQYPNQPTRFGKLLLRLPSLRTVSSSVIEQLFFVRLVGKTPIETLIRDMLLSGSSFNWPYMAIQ
With `CCOC(=O)N1CCN(C(=O)C2CCCN(c3ncnc4c3sc3cccc(F)c34)C2)CC1` (configuration not stated) the inhibition was -4.38% (inactive). For `O=C1NC[C@@H](Cc2ccc(O)cc2)N(CCc2cccc(F)c2)C1=O`, the inhibition was 48.2% (active). For `O=C(CSc1nnc(-c2ccccn2)n1-c1ccccc1)Nc1ccc2cn[nH]c2c1`, the inhibition was 13.3% (inactive). For `COC(=O)[C@]12C[C@H](CC(=O)NCCCN3CCCC3=O)C(=O)N(CCc3ccc(OC)c(OC)c3)C1=C[C@H](COCc1ccccc1)O[C@@H]2C`, the inhibition was -3.72% (inactive). With `CN[C@H]1C[C@H]2c3cc(N4CCOCC4)ccc3CCN2C[C@H]1[C@H](C)O` the inhibition was -0.62% (inactive). For `COc1ccc(NC(=O)CCCN2C(=O)C(c3ccccc3)Oc3cccnc32)cc1` (configuration not stated), the inhibition was -1.91% (inactive). `CCOC(=O)[C@@]12CCC3=C1N(CCC3)C(=O)[C@H](CC(=O)N1CCN(C(=O)c3ccco3)CC1)C2` was tested, and the inhibition was 0.9% (inactive). For `CC(=O)Oc1ccc(C(=O)Nc2nccs2)cc1`, the inhibition was -23.1% (inactive). With `O=C(Nc1ccc(F)cc1)Nc1nnc([C@H]2C[C@H](O)[C@@H](CO)O2)s1` the inhibition was -2.93% (inactive). For `CCOC(=O)[C@]12CCCC3=C1N(CCC3)C(=O)[C@@H](CC(=O)N1CCSCC1)C2`, the inhibition was -5.73% (inactive). `Cc1ccc(-c2nc(CS(=O)CC(=O)NC3CCCC3)c(C)o2)cc1` (configuration not stated) was tested, and the inhibition was 12.9% (inactive). With `O=C(NCCc1c[nH]c2ccccc12)OCc1cn(-c2c(F)cccc2F)nn1` the inhibition was -1.45% (inactive). `O=C(NCc1ccc(Cl)cc1)C1CCN(S(=O)(=O)c2cccs2)CC1` was tested, and the inhibition was 5.16% (inactive). With `COC(=O)[C@]12C[C@H](CC(=O)NCc3cccs3)C(=O)N(CCc3ccc(OC)c(OC)c3)C1=C[C@H](C(C)C)O[C@@H]2C1CC1` the inhibition was 17.9% (inactive). With `CC(C)OCCCNc1ncnc2c1[nH]c1ccc(F)cc12` the inhibition was 62.2% (active). For `COCCn1c(SCC(=O)Nc2nc(C)cs2)nnc1C(C)C`, the inhibition was -1.64% (inactive). With `Cc1ccc(NC(=O)c2ccc(CSc3ncnc4nc[nH]c34)cc2)c(C)c1` the inhibition was -6.98% (inactive). In the case of `COC(CNC(=O)[C@H](Cc1ccccc1)NC1(C(=O)NC2CCCCC2)CCCCC1)OC`, the inhibition is reported as -36.3% (inactive). `CC(=O)Nc1ccc(C(=O)Nc2cccc(S(=O)(=O)NC3=NCCC3)c2)cc1` was tested, and the inhibition was -6.18% (inactive). With `Cc1ccc(NC(=O)CN(C)CC(=O)Nc2cccc(F)c2)cc1[N+](=O)[O-]` the inhibition was 58.8% (active). For `Cc1ccc(NC(=O)c2ccc(S(=O)(=O)NCC3CCCO3)cc2)cc1C` (configuration not stated), the inhibition was -13.5% (inactive). For `CCCNC(=O)C1(C)CCN1C(=O)Cc1ccc(-c2ccccc2)cc1` (configuration not stated), the inhibition was 27.8% (inactive). In the case of `CC(C)(C)NC(=O)C(c1cccnc1)N(C(=O)c1cnco1)c1ccc(C(C)(C)C)cc1` (configuration not stated), the inhibition is reported as 36.4% (inactive). With `O=C(C1CCN(S(=O)(=O)c2ccccc2)CC1)N1CCN(C2CCCCC2)CC1` the inhibition was -29.2% (inactive). `S=c1c2[nH]cnc2ncn1CCSc1ncnc2nc[nH]c12` was tested, and the inhibition was 3.01% (inactive). For `Cc1ccccc1CS(=O)(=O)Cc1ccc(C(=O)Nc2ccc(Cl)cc2)o1`, the inhibition was 60.1% (active). In the case of `COc1ccc(S(=O)(=O)Nc2ccc3oc(C)c(C(C)=O)c3c2)cc1`, the inhibition is reported as 42.4% (active). With `NS(=O)(=O)c1ccc(CCNC(=O)c2ccc(Cl)c(S(=O)(=O)N3CCCCCC3)c2)cc1` the inhibition was 60.3% (active). With `CN1OC[C@@H]2CN(S(=O)(=O)c3cccc(C(F)(F)F)c3)[C@H](c3ccc(-c4cc5ccccc5o4)cc3)C[C@@H]21` the inhibition was 44.1% (active). In the case of `Cc1ccc(OCC(=O)Nc2ccc(N3CCN(C(=O)c4ccco4)CC3)cc2)c(C)c1`, the inhibition is reported as 44.3% (active). For `Cn1c(Cc2cccc3ccccc23)nnc1SCC(=O)N1CCN(c2cccc(Cl)c2)CC1`, the inhibition was 42.6% (active). With `COc1ccnc(NC(=S)N2CCN(c3ncc(C(F)(F)F)cc3Cl)CC2)c1` the inhibition was -6.96% (inactive). In the case of `Cc1ccc(C(=O)C2CCN(CC(=O)NCCC(C)C)CC2)cc1`, the inhibition is reported as 6.65% (inactive). With `CC(=O)OCCN1CCCC12CCC(c1ccccc1)CC2` (configuration not stated) the inhibition was -6.1% (inactive). `O=C(Nc1ccc(Br)cc1)OCCN1C(=O)CCC12CCC(c1ccccc1)CC2` (configuration not stated) was tested, and the inhibition was -11.1% (inactive). In the case of `Cc1ccc(NC(=S)NNC(=O)CSc2nnc(SCc3ccccc3Cl)s2)cc1`, the inhibition is reported as 9.26% (inactive). In the case of `COC(=O)[C@H](C(C)C)N(CCCc1cn(Cc2ccccc2)nn1)S(=O)(=O)c1ccc(F)cc1Br`, the inhibition is reported as 9.49% (inactive). With `COc1ccc(NC(=O)C2Cc3c(-c4ccc(Cl)cc4)ccnc3O2)cc1` (configuration not stated) the inhibition was 5.98% (inactive). `Cc1c(CCC(=O)N[C@@H](CC(C)C)C(=O)O)c(=O)oc2c(C)c3oc4c(c3cc12)CCCC4` was tested, and the inhibition was 6.96% (inactive). For `COCCn1c(C)cc(C(=O)COC(=O)CNC(=O)c2ccco2)c1C`, the inhibition was -5.61% (inactive). `CC(c1ccc(N)cc1)c1cn(C)c2ccccc12` (configuration not stated) was tested, and the inhibition was -16.2% (inactive). In the case of `COc1cccc(N2CCN(CC(=O)N(C)Cc3ccc(F)cc3)CC2)c1`, the inhibition is reported as 1.56% (inactive). For `OCCCNc1nccc(-c2cc(Nc3cccc(Cl)c3)ncn2)n1`, the inhibition was 44.6% (active). For `CCOC(=O)c1csc(NC(=O)C2CCCN(S(=O)(=O)c3ccc(Cl)s3)C2)n1` (configuration not stated), the inhibition was 22.3% (inactive). For `c1coc(CCNc2ncnc3ccc(-c4ccc5c(c4)OCO5)cc23)c1`, the inhibition was -3.64% (inactive). With `Cc1ccc(S(=O)(=O)N2CCCC(C(=O)N3CCN(C)CC3)C2)cc1` (configuration not stated) the inhibition was 8.22% (inactive). In the case of `CCOC(=O)[C@]12CCCC=C1N(Cc1ccc(OC)cc1)C(=O)[C@@H]2CC(=O)N1CCOCC1`, the inhibition is reported as 11.8% (inactive). `CC(O)(c1cccc(F)c1)c1nc(-c2ccc3c(c2)OCO3)cs1` (configuration not stated) was tested, and the inhibition was 8.11% (inactive). In the case of `O=S1(=O)c2c(cccc2N2CC[C@H](O)C2)O[C@@H]2CCN1C2`, the inhibition is reported as 10.5% (inactive). For `O=C(CN1C(=O)c2ccccc2S1(=O)=O)N1CCc2ccccc21`, the inhibition was 57.8% (active). With `CCOC(=O)C1C(=O)C=C(c2ccc(OC)cc2)CC1c1ccco1` (configuration not stated) the inhibition was -3.88% (inactive). With `O=S(=O)(c1ccc2c(c1)OCCCO2)N1CCN(S(=O)(=O)c2c(F)cccc2F)CC1` the inhibition was 9.89% (inactive). With `Cc1cc(OCc2ccc(C(=O)Nc3ccc(C(=O)O)cc3)o2)ccc1Cl` the inhibition was 10.7% (inactive). In the case of `O=C(Nc1ccc(S(=O)(=O)N2CCOCC2)cc1)C1CCN(S(=O)(=O)c2ccc(Cl)cc2)CC1`, the inhibition is reported as 44.8% (active). `C=CCN1C(=O)[C@@H](CC(=O)N2CCN(C(=O)OCC)CC2)[C@]2(C(=O)OCC)CCCCC/C=C/12` was tested, and the inhibition was 3.11% (inactive). With `CCOC(=O)C1CCN(C(=O)C(C)(C)NC(=O)Nc2ccccc2Cl)CC1` the inhibition was 25.7% (inactive). `CCCCN1CCN(C(=O)c2ccc3c(c2)NC(=O)C(C)(C)O3)CC1` was tested, and the inhibition was -23.3% (inactive). For `CCCOC(=O)c1[nH]c2c(c1C)C(=O)CC(c1cc(OC)c(OC)c(OC)c1)C2` (configuration not stated), the inhibition was 62.1% (active). For `c1ccc(-c2cnc(CN3CCN(c4ccccc4)CC3)o2)cc1`, the inhibition was -25.5% (inactive). In the case of `CC(=O)Nc1ccc(NC(=O)C2CCCN(S(=O)(=O)c3ccc(Cl)cc3)C2)cc1` (configuration not stated), the inhibition is reported as -3.16% (inactive). For `O=S1(=O)c2c(cccc2N2CCSCC2)Oc2ccccc2CN1Cc1cn(Cc2ccc(F)cc2)nn1`, the inhibition was -4.53% (inactive). With `CCc1ccccc1NC(=O)CSc1nnc(-c2cccs2)o1` the inhibition was -16.3% (inactive). `N#C[C@]1(S(=O)(=O)c2ccccc2)C[C@@H]2ON=C(c3cccc(Br)c3)[C@@H]2C1` was tested, and the inhibition was 52.9% (active). For `O=C(Nc1ccc(S(=O)(=O)NCC2CCCO2)cc1)c1ccc(F)cc1` (configuration not stated), the inhibition was 45.5% (active). `CCSc1nsc(NC(=O)Nc2cccc(C(C)=O)c2)n1` was tested, and the inhibition was 17.5% (inactive). In the case of `COCC(=O)N[C@@H]1C[C@@H]2O[C@@H](CO)CC[C@@H]2O[C@@H]1CCc1ccc(-c2ccccc2)cc1`, the inhibition is reported as 1.52% (inactive). For `O=C(CSc1nnc(-c2ccccn2)n1-c1ccc(Cl)cc1)Nc1ccccc1-c1ccccc1`, the inhibition was 7.79% (inactive). `C=CCN(C(=O)[C@@H](CCCC)[C@@H](O)c1ccc(Cl)cc1)c1ccccc1` was tested, and the inhibition was -5.06% (inactive). With `O=C(CSc1nc2sc3c(c2c(=O)n1-c1ccccc1)CCCC3)NN=Cc1ccc(OCc2ccccc2)cc1` the inhibition was -6.12% (inactive). In the case of `C=CCSc1nsc(NC(=O)Nc2cccc(C(C)=O)c2)n1`, the inhibition is reported as 38.1% (active). With `CSc1ccc(C=Nn2c(-c3ccc(F)cc3)n[nH]c2=S)cc1` the inhibition was -7.74% (inactive). `Cc1nn(CC(=O)N2CCCCC2)c(=O)c2nn(-c3ccccc3)c(C)c12` was tested, and the inhibition was -1.99% (inactive). `O=C(NCCCc1ccccc1)[C@H](Cc1ccccc1)NC1(C(=O)NCCc2c[nH]c3ccccc23)CCC1` was tested, and the inhibition was 7.14% (inactive). With `CC(c1c[nH]c2ccccc12)c1c(-c2ccccc2)n(C)c2ccccc12` (configuration not stated) the inhibition was 0.69% (inactive). In the case of `COc1ccc(NC(=O)C2(C)Cc3c(-c4cccc(NC(C)=O)c4)ccnc3O2)cc1OC` (configuration not stated), the inhibition is reported as -4.02% (inactive). For `CCOC(=O)[C@@]12CN(C(=O)OC(C)(C)C)CC=C1N(Cc1ccc(OC)cc1)C(=O)[C@H]2CC(=O)NCc1ccc(OC)c(OC)c1`, the inhibition was -0.1% (inactive). `CCc1cc(-c2nnn(CCC3COCCO3)c2CC)ccc1-c1cn(Cc2ccc3ccccc3c2)nn1` (configuration not stated) was tested, and the inhibition was 57.9% (active). `O=C(c1cncc(Br)c1)N1CCN(c2ccc([N+](=O)[O-])cc2)CC1` was tested, and the inhibition was 9.04% (inactive). `COc1ccc(NC(=S)NCc2cccs2)c(OC)c1` was tested, and the inhibition was 6.7% (inactive). For `CCC(NC(=O)C1C2C=CC3(CN(Cc4ccccc4)C(=O)C13)O2)c1ccccc1` (configuration not stated), the inhibition was 8.47% (inactive). `CN(C(=O)c1cccc(NC(=O)Cc2cccc(NC(=O)C3CCCN(C(=O)C4CC4)C3)c2)c1)C1CCC1` (configuration not stated) was tested, and the inhibition was 2.2% (inactive). `CCC(C)[C@@H](C(=O)OC)N(CCc1cn(Cc2ccccc2)nn1)S(=O)(=O)c1ccccc1Br` (some centres not stated) was tested, and the inhibition was -9.93% (inactive).
